# Hits are enriched below; roughly 6.9% of the tested compounds scored in any of these assays.
# Vif-APOBEC3G blk = inhibitors of Vif-APOBEC3G interaction; Q9HC16; HeLa A3G-eYFP + Vif (tagged APOBEC3G with the HIV-1 protein that degrades it), YFP fluorescence, overnight; Potency, µM (top dose mostly 46.1 µM), hits mostly inhibitors; hit rate 0.076% among 410,000; AID 602310; also: nearly all actives have a fitted effect of over 60% in size
# Target sequence (Q9HC16 whole entry, looked up): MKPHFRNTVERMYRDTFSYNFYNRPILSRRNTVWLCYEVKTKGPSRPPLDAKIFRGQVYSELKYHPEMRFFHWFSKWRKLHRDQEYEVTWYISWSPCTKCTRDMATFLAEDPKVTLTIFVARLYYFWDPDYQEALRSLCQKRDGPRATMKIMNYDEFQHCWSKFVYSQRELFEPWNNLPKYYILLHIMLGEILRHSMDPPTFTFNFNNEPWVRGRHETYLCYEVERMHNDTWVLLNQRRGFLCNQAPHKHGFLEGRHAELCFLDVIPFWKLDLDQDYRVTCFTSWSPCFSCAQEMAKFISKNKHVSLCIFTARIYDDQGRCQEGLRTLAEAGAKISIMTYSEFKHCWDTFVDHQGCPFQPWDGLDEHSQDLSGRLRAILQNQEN
#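 HeLa cells stably expressing Vif and C-terminally eYFP-tagged A3G, seeded overnight at 37 deg C, then exposed to compound by pintool overnight at 37 deg C. Rise in yellow fluorescence (Ex 488/Em 500-530, Acumen) marks blocked Vif-driven A3G degradation.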
# MCF10A rereplic = inducers of DNA re-replication in MCF 10A breast cells; AID 624296; hit rate 2.9% among 350,000; MCF 10A DNA re-replication, Hoechst nuclear intensity, 48 h; Potency, µM (top dose mostly 46.1 µM), most hits filed as activators; also: nearly all actives have a fitted effect of over 50% in size
# SW480 rereplic = inducers of DNA re-replication in SW480 colon cancer cells. SW480 DNA re-replication, Hoechst DNA content imaging, 48 h. Potency, µM (doses to about 46.1 µM), usual class: activators. hit rate 1.8% among 340,000. AID 624297; also: nearly all actives have a fitted effect of over 55% in size
#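 Quantitative HTS format with DMSO vehicle controls; 48 hr drug incubation at 37 C, then 40 min Hoechst staining and scanning imager measurement at 405 nm excitation.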
# IL-1B inflam inh = inhibitors of inflammasome signaling (IL-1 beta secretion) | activity change, % at 57.5 µM | hit rate 4.7% among 360,000 | THP-1 LPS/ATP IL-1B secretion, AlphaLISA, 16 h; active compounds read low; in the data active = activity change below about -50%; inconclusive = mostly about -30% to -49%
#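 THP-1 cells pretreated 1 hr with compounds (up to 57.5 uM final), then stimulated with LPS (250 ng/mL final) plus ATP (1.25 mM final); secreted IL-1B measured by AlphaLISA after 16 hr, decreased signal indicating inhibition.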
# Giardia kill = kills Giardia lamblia | Giardia lamblia trophozoite viability | activity change, % at 7.66 µM, hits read low | hit rate 0.15% among 340,000; in the data active = activity change below about -80%; inconclusive = between about -30% and that limit;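 also: parasites exposed to compound for two days anaerobically before the ATP read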
#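 Media and compound were dispensed first, then trophozoites at 100 cells/well; plates sat 48 hrs at 37 deg C without oxygen before ATP luminescence reagent was added and read after 15-30 min at room temperature.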
# Vif-A3F inh = Vif-A3F binding inhibition | hit rate 0.2% among 390,000 | Potency, µM (titrated, usually from 46.1 µM) | HeLa A3F-eYFP + Vif (tagged APOBEC3F with the HIV-1 protein that degrades it), YFP fluorescence increase; also: nearly all actives have a fitted effect of over 65% in size
#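 Fluorescence increase (Ex 488/Em 500-530) after overnight compound treatment at 37 deg C flags inhibition of Vif-driven A3F-eYFP loss in stable HeLa A3F-eYFP/Vif cells seeded overnight beforehand.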
# Numbers stand for hits; - = inactive; ? = inconclusive; . = no result shown; ! = not active in a repeat. Unless noted, calls follow the shape of the dose curve; as a rule, active = well fitted curve in the direction sought with a large enough effect; inconclusive = small, poorly fitted or top-dose-only effect, or another doubt; inactive = no such curve, though single readings can be large; an effect the other way counts as inactive or inconclusive.
SMILES,Vif-APOBEC3G blk,MCF10A rereplic,SW480 rereplic,IL-1B inflam inh,Giardia kill,Vif-A3F inh
CN1CCN(S(=O)(=O)c2cnc(Cl)c(Br)c2)CC1,-,?,?,-97,-,-
CCS(=O)(=O)C(C)(C)S(=O)(=O)CC,.,-,-,.,.,.
CCOc1ccc(CNCCc2ccc3c(c2)OCO3)cc1,-,-,-,-,-,-
CCC1(c2ccccc2)CCC(=O)NC1=O (configuration not stated),.,-,-,.,.,.
Cn1cnc([N+](=O)[O-])c1Sc1ccc([N+](=O)[O-])cc1,-,?,-,-101,-,-
O=[N+]([O-])c1ccc([As](=O)(O)O)cc1,.,-,-,.,.,.
COc1cc(-c2ccc(-[n+]3nc(-c4ccccc4)nn3-c3ccc([N+](=O)[O-])cc3)c(OC)c2)ccc1-[n+]1nc(-c2ccccc2)nn1-c1ccc([N+](=O)[O-])cc1,.,-,?,.,.,.
Fc1ccc(C(OCCN2CCCC2)c2ccc(Br)cc2)cc1 (configuration not stated),-,?,-,-77,-,-
CN(C)C(=S)SSC(=S)N(C)C,?,21µM!,1.3µM,-,-85,-
N#CC1c2ccccc2-n2nncc2CN1Cc1cc(Cl)cc(Cl)c1 (configuration not stated),?,6.5µM,?,-102,-,-
CC(=O)[C@H]1CC[C@H]2[C@@H]3CC[C@H]4C[C@](C)(O)CC[C@]4(C)[C@H]3CC[C@]12C,.,-,-,.,.,.
COC1CCC(OC2CC(C3(C)CCC4(CC(O)C(C)C(C(C)/C=C(\C)C(=O)C(C)CC(C)C(=O)O)O4)O3)OC3(OC(C4OC(O)(CO)C(C)CC4C)CC3C)C2C)OC1C (configuration not stated),?,1.5µM,?,-54,-,-
CCC1(CC)C(=O)NC(=O)N(C)C1=O,.,-,-,.,.,.
C[C@]12CCC3C(CCC4=CC(O)CC[C@@]43/C=N/O)C1(O)CCC2C1=CC(=O)OC1 (some centres not stated),-,?,3.7µM,-71,-,-
CCOc1ccc(CN(CCc2ccc3c(c2)OCO3)Cc2ccc(OC)c(Br)c2)cc1,-,.,.,.,.,-
CC1C(OC(=O)CCC(=O)NC(C)(C)CO)O[C@H]2OC3(C)CC[C@H]4[C@H](C)CCC1C24OO3 (some centres not stated),-,-,?,-68,-,-
CN(C)C(=S)SC(=S)N(C)C,.,-,2.7µM,.,.,.
O=c1[nH]c(CN2CC=C(c3ccccc3)CC2)nc2scc(-c3ccccc3)c12,?,18µM,-,-,-,10µM
O=C(Nc1ccc2c(c1)OCO2)c1cccn(Cc2ccc(F)cc2)c1=O,-,.,.,.,.,-
COc1ccc(CN2Cc3cnnn3-c3ccccc3C2C#N)cc1 (configuration not stated),?,3.3µM,?,-102,-,-
CC(C)CC(NC(=O)CCCNC(=O)CCC(=O)OC1O[C@H]2OC3(C)CC[C@H]4[C@H](C)CCC(C1C)C24OO3)C(=O)O (some centres not stated),-,-,8.2µM,-,-,-
O=c1n(Cl)c(=O)n(Cl)c(=O)n1Cl,.,-,-,.,.,.
O=[N+]([O-])c1cc([As](=O)(O)c2ccc(O)c([N+](=O)[O-])c2)ccc1O,-,-,-,-,-83,-
c1ccc2c(CN3CCCCCC3)c[nH]c2c1,-,-,-,-,-,-
COc1ccc(-c2noc(=O)n2Cc2cc(C)ccc2C)cc1,?,16µM,?,-,-,-
SMILES,Vif-APOBEC3G blk,MCF10A rereplic,SW480 rereplic,IL-1B inflam inh,Giardia kill,Vif-A3F inh
COC(=O)C1=C(c2ccccc2OCc2ccccc2)C[C@@H]2CC[C@H]1N2C(=O)NCCc1ccc(F)cc1,-,-,5.8µM,.,-,-
CC(C)COP(=O)(c1ccc(N(C)C)cc1)C(Nc1ccccc1)c1ccccc1 (configuration not stated),-,?,?,-,-,-
CC12CCC3C(CC=C4CC(O)CCC43C)C1C/C(=C\c1cccc(F)c1)C2=O (configuration not stated),-,5.8µM,-,-,-,-
C[C@H]1[C@H](OC(=O)CCC(=O)NCc2ccc(C(=O)O)cc2)O[C@@H]2O[C@@]3(C)CC[C@H]4[C@H](C)CC[C@@H]1C24OO3,-,?,?,-,-,-
COc1ccc(OC)c(N=Cc2c(O)n(Cc3ccccc3)c(=S)[nH]c2=O)c1,-,?,29µM,-,-,?
COC(=O)C1=C(c2cccc(OCc3ccccc3)c2)C[C@@H]2CC[C@H]1N2C(=O)NCc1ccc(F)cc1,-,-,-,-,-,-
O=C(Nc1cccc(C(F)(F)F)c1)c1cccn(Cc2ccc3c(c2)OC(F)(F)O3)c1=O,-,?,-,-,-,-
CC(C)Oc1cccc(NC(=O)c2cccn(Cc3ccc4c(c3)OC(F)(F)O4)c2=O)c1,-,13µM,?,-,-,-
COC(=O)C1=C(c2cc3ccccc3s2)C[C@@H]2CC[C@H]1N2C(=O)NCc1ccc(C(F)(F)F)cc1,-,?,-,-52,-,-
Cn1sc(Cl)cc1=O,.,-,-,.,.,.
CCCC12CN3CC(C)(CN(C1)C3c1ccccn1)C2=O (configuration not stated),-,.,.,.,.,-
COc1ccc(NC(=O)c2cccn(Cc3ccc(Cl)cc3)c2=O)c(OC)c1,-,.,.,.,.,-
CC1OC(OC2C=C3CCC4C(CCC5(C)C(c6ccc(=O)oc6)CCC45O)C3(C)CC2)C(O)C(OC2OC(CO)C(O)C(O)C2O)C1O (configuration not stated),-,-,?,-71,-,-
O=[N+]([O-])c1oc2ccc3ccccc3c2c1CCO,-,5.2µM,?,-,-95,-
O=c1c2ccccc2nc(/C=C\c2cccc(Br)c2)n1-c1ccc(O)cc1,-,.,.,.,.,-
c1ccc(CCCN2CCN(CCOC(c3ccccc3)c3ccccc3)CC2)cc1,-,5.2µM,?,-,-,-
CCCC1=Nc2cc(C(=O)NC3CCC(C)CC3)ccc2Sc2ccccc21 (configuration not stated),?,.,.,.,.,-
O=C(NCc1ccccc1)c1cccn(Cc2ccccc2)c1=O,-,-,-,-,-,-
Cc1cccnc1,-,-,-,-,-,-
COC(=O)C1=C(c2ccc(F)cc2OCc2ccccc2)C[C@@H]2CC[C@H]1N2C(=O)NCc1ccc(C(F)(F)F)cc1,-,15µM,-,-52,-,-
COCC(C)N(C(=O)CCl)c1c(C)csc1C (configuration not stated),.,-,-,.,.,.
ClC1=C(Cl)C2(Cl)C(CBr)CC1(Cl)C2(Cl)Cl (configuration not stated),.,19µM,-,.,.,.

# Screens deposited in PubChem BioAssay by National Center for Advancing Translational Sciences (NCATS).
